assay: viability profiling in RPMI8226 myeloma cells – cell-based, resazurin fluorescence, basal, 24 h, PK04 Diversity Set, profiling panel (AID 1180); conditions: higher = more signal;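 also: RPMI8826 multiple myeloma cell line at 5000 cells per well; test concentration not given here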

Compound | z-score
O=C1c2ccccc2[C@](Cc2ccccc2I)(C(=O)NCCN2CCOCC2)[C@H](c2ccc(CO)cc2)N1Cc1ccccc1 | -0.713
CN(C)CCCCNC(=O)[C@H]1C[C@H]2C(=O)N3CCC[C@H]3C(=O)N2[C@H]1c1ccc(O)cc1 | -0.536
C=C(CCCC)C(=O)CC[C@@H](OC(=O)c1ccccc1-c1ccccc1C(=O)O)c1cccc(OCCO)c1 | -0.301
C=C(C(=O)CC[C@H](OC(=O)c1cccnc1)c1ccc(CO)o1)C(C)C | -0.74
COc1ccc(C#Cc2ccc3c(c2)[C@]2(C(=O)N3)[C@H](C(=O)N3CCc4cc(OC)c(OC)cc4C3)[C@H]3C(=O)O[C@H](c4ccccc4)[C@H](c4ccccc4)N3[C@@H]2c2ccc(O)cc2)cc1 | -0.482
[N-]=[N+]=NCc1ccccc1C[C@@]1(C(=O)N2CCCCC2)N=C(c2ccc(OCCCO)cc2)O[C@@H]1c1ccccc1N=[N+]=[N-] | -0.892
C=C[C@@H](COC(C)=O)NS(=O)(=O)c1ccc(Br)cc1 | -0.978
CCOC(=O)C[C@H]1[C@H](OC(=O)c2ccc(-c3ccccc3)cc2)[C@@H](NC(=O)c2ccc3ccccc3c2)c2cc(OCCCO)ccc2N1C(=O)c1ccc2ccccc2n1 | -0.152
CC(C)(C)OC(=O)CC[C@]1(C(=O)NCCN2CCOCC2)N=C(c2ccc(OCCCO)cc2)O[C@H]1c1ccccc1 | 0.13
C=CCOC(=O)[C@@H]1[C@H]2C(=O)O[C@H](c3ccccc3)[C@H](c3ccccc3)N2[C@H](c2ccc(OCCOC(=O)[C@H]3C[C@H]4C(=O)N[C@@H](CC(C)C)C(=O)N4[C@H]3c3ccc(O)cc3)cc2)[C@@]12C(=O)Nc1ccc(I)cc12 | 0.597
O=C(CS)NCCCCCCNC(=O)[C@@H]1C[C@@H]2C(=O)N3CCC[C@H]3C(=O)N2[C@@H]1c1cccc(OCCO)c1 | 0.356
COc1ccccc1CN1C(=O)c2ccccc2[C@@H](C(=O)NC(C)C)[C@@H]1c1ccc(CO)cc1 | 1.17
C=CCOC(=O)[C@@H]1[C@H]2C(=O)O[C@H](c3ccccc3)[C@H](c3ccccc3)N2[C@H](c2ccc(OCCOC(=O)[C@H]3C[C@H]4C(=O)N[C@@H](CCCCNC(C)=O)C(=O)N4[C@H]3c3cccc(OCCO)c3)cc2)[C@@]12C(=O)Nc1ccc(I)cc12 | -0.354
O=C1OCC=C[C@H]2OC34C=CCN(Cn5nnc6ccccc65)C(=O)[C@H]3N(CCCCCCO)C(=O)[C@@H]4[C@@H]12 (stereo not given in full) | -0.134
COC(=O)Cn1c(C(=O)N2CCCC2)cc2c1C[C@H]1CN(C(=O)c3ccccc3)[C@@](Cc3ccc(F)cc3)(C(=O)OC)[C@@H]21 | 0.303
COc1cc(OC)c(C(O)C2C=CC3C(=O)N(c4ccccc4)C(=O)C3N2Nc2ccc(C#N)cc2)cc1Br (stereo not given) | -0.758
COc1ccc([Si](C)(C)[C@@H]2[C@@H](CC(=O)N3CCC[C@H]3CO)O[C@]3(C(=O)N(Cc4ccc(N5C(=O)c6cccc7cccc5c67)cc4)c4ccccc43)[C@H]2C)cc1 | -4.75
CC=CC(O)C1C=CC2C(=O)N(c3ccccc3)C(=O)C2N1Nc1ccccc1 (stereo not given) | 0.394

Compound | z-score
CC(C)C(=C=CC[C@@H](O)c1ccccc1OCCO)C[C@@H](O)COCc1ccccc1 | 0.424
CC(C)(C)N1CC=CC23O[C@@H]4C=CCOC(=O)[C@@H]4[C@H]2C(=O)N(CCCO)[C@@H]3C1=O (stereo not given in full) | -0.808
COc1c(C)cc(-c2cc3c(c(-c4ccccc4)n2)[Si](C(C)C)(C(C)C)OC3)cc1C | 0.798
Cc1ccc(S[C@]2(C(=O)NCC(C)C)CC(=O)N(Cc3ccccc3Cl)[C@@H]2c2ccc(CO)cc2I)cc1 | -2.44
O=C1O[C@@H](c2ccccc2)[C@@H](c2ccccc2)N2[C@@H](c3ccccc3OCCO)[C@]3(C(=O)Nc4ccc(C#CC5=CCCCC5)cc43)[C@@H](C(=O)NC[C@H](O)c3ccccc3)[C@H]12 | -5.79
O=C(O)[C@H](Cc1ccccc1)n1cc(-c2ccccn2)nn1 | 0.373
CC1CC/C=C\[C@H]2OC34C=CCN(CCN5CCOCC5)C(=O)[C@H]3N(CCO)C(=O)[C@@H]4C2C(=O)O1 (stereo not given in full) | 0.119
CCOC(=O)C[C@H]1[C@H](OC(=O)c2ccc(-c3ccccc3)cc2)[C@@H](NC(=O)C2CCCCC2)c2cc(OCCCO)ccc2N1C(=O)c1ccccc1 | -0.95
COCCCNC(=O)[C@@]1(Sc2ccc(C)cc2)CC(=O)N(Cc2cc(C(F)(F)F)cc(C(F)(F)F)c2)[C@@H]1c1ccc(CO)cc1 | -0.368
CCCC[C@@H]1C[C@H]1[C@@H](NC(=O)c1cccnc1)c1ccc(-c2ccccc2)cc1 | 2.9
O=C1O[C@@H](c2ccccc2)[C@@H](c2ccccc2)N2[C@@H](c3ccc(O)cc3)[C@]3(C(=O)Nc4ccc(C#CCCO)cc43)[C@@H](C(=O)Nc3nc4ccccc4s3)[C@H]12 | 0.73
O=C(O)[C@]1(Cc2ccccc2)N=C(c2ccc(OCCCO)cc2)O[C@@H]1c1ccccc1 | 1.09
Cc1ccc(S[C@]2(C(=O)NCc3ccccc3)CC(=O)N(C(C)C)[C@@H]2c2ccc(CO)cc2I)cc1 | -2.35
Cc1ccc(C(C)CC(O)C2C=CC3C(=O)N(c4ccccc4)C(=O)C3N2Nc2ccc(C(C)C)cc2)o1 (stereo not given) | -1.03
C=CC[C@]12N=C(c3ccc(OCCCO)cc3)O[C@H]1c1ccccc1N(C)C2=O | -1.28
C=C(COC)/C(=C/C[C@@H](OC(=O)c1ccncc1)c1ccc(CO)o1)c1cnc2ccccc2c1 | 0.235
O=C1NC(=O)C2C1C=CC(C(O)c1cc(C(F)(F)F)cc(C(F)(F)F)c1)N2Nc1ccc(Cl)cc1Cl (stereo not given) | -2.37

Reference: PubChem BioAssay
